Reference: the supplement of paper PMC10849652
About 8,800 targets were measured; listed, in parts, are those with a hit and a random draw of the rest. About 0.5% of all pairs of compound and target were hits. Unmarked numbers belong to inactive results.

Legend:
Test in all cases: log2 fold change, soluble protein after heating vs DMSO (PISA); higher = thermal stabilisation; K562 lysate, 10 uM; active = over 0.2 and 3.5 SD of the protein, either way, in both replicates (recomputed)
[1] = compound: Cc1cn(-c2cc(NC(=O)c3ccc(C)c(Nc4nccc(-c5cccnc5)n4)c3)cc(C(F)(F)F)c2)cn1 [nilotinib]
Procedure, shortened: (§1)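 A 30 min treatment with 10 μM compound was applied to crude K562 extract at 1 mg/mL protein in PBS pH 7.4 with 1 mM MgCl2. Heating for 3 min spanned 48°C-58°C, after which aliquots were pooled, adjusted to 0.5% NP-40 at 4°C and spun at 21,000xg for 90 min. TMTpro 16plex LC-MS/MS of the supernatant, with channel sums equalised, gave values recorded as log-two fold change in thermal stability against solvent controls, from duplicates.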

[2] = compound: Cc1nc(Nc2n[nH]c3c2CN(C(=O)N[C@H](CN(C)C)c2ccccc2)C3(C)C)c2sccc2n1
Procedure, shortened: as §1

[3] = compound: Cc1nc(Nc2ncc(C(=O)Nc3c(C)cccc3Cl)s2)cc(N2CCN(CCO)CC2)n1 [dasatinib]
Procedure, shortened: as §1

[4] = compound: Cc1ncc(-c2ccnc(Nc3ccc(S(C)(=O)=O)cc3)n2)n1C(C)C
Procedure, shortened: as §1

[5] = compound: Cn1cc(-c2ccc3c(c2)CCN3C(=O)Cc2cccc(C(F)(F)F)c2)c2c(N)ncnc21
Procedure, shortened: as §1

[6] = compound: Cn1cncc1[C@@](N)(c1ccc(Cl)cc1)c1ccc2c(c1)c(-c1cccc(Cl)c1)cc(=O)n2C [tipifarnib]
Procedure, shortened: as §1

[7] = compound: NC(=O)c1cnc(N[C@@H]2CCCC[C@@H]2N)nc1Nc1cccc(-n2nccn2)c1
Procedure, shortened: as §1

[8] = compound: NC1(c2ccc(-c3nc4ccn5c(=O)[nH]nc5c4cc3-c3ccccc3)cc2)CCC1
Procedure, shortened: as §1

[9] = compound: NCC(=O)Nc1ccc(-n2nc(C(F)(F)F)cc2-c2ccc3c(ccc4ccccc43)c2)cc1
Procedure, shortened: as §1

[10] = compound: O=C(CCCCCCC(=O)Nc1ccccc1)NO [vorinostat]
Procedure, shortened: as §1

[11] = compound: O=C(O)c1ccc2c(c1)nc(Nc1cccc(Cl)c1)c1ccncc12 [silmitasertib]
Procedure, shortened: as §1

[12] = compound: c1cn2cc(-c3ccc4cn[nH]c4c3)nc(Nc3ccc(N4CCOCC4)cc3)c2n1 [entospletinib]
Procedure, shortened: as §1

[13] = compound: Cn1cc(CNCC2CCN(c3ncc(C(=O)NO)cn3)CC2)c2ccccc21 [quisinostat]
Procedure, shortened: as §1

[14] = compound: NC(=O)Nc1cc(-c2cccc(F)c2)sc1C(=O)N[C@H]1CCCNC1
Procedure, shortened: as §1

[15] = compound: O=C1NC(=O)C(c2cnc3ccccn23)=C1c1cn2c3c(cc(F)cc13)CN(C(=O)N1CCCCC1)CC2
Procedure, shortened: as §1

UniProt Q99795, sequence (Q99795 whole entry, looked up): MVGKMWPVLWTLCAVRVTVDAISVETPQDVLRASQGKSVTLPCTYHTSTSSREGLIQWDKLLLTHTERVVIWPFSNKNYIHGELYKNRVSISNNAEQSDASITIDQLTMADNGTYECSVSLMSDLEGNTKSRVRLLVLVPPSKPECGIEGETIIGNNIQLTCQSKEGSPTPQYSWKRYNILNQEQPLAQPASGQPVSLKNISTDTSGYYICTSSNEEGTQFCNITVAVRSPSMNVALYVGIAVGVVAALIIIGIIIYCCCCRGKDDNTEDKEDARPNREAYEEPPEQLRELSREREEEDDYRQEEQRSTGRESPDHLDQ
UniProt O43824, sequence (O43824 whole entry, looked up): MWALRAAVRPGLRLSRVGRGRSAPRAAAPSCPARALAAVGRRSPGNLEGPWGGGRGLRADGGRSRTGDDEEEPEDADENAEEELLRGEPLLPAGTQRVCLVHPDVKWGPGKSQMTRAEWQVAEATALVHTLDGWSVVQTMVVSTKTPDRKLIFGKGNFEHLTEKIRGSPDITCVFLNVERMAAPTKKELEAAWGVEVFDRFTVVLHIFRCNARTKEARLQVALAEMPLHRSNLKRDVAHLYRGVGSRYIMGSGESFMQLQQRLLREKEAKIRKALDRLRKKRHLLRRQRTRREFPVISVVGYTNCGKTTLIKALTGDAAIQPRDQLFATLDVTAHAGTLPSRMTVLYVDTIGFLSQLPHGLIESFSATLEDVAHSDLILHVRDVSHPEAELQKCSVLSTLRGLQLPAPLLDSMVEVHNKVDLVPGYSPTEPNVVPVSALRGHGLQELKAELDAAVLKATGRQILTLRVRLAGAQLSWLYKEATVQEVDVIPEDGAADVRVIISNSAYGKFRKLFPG
UniProt P52333, sequence (P52333 whole entry, looked up): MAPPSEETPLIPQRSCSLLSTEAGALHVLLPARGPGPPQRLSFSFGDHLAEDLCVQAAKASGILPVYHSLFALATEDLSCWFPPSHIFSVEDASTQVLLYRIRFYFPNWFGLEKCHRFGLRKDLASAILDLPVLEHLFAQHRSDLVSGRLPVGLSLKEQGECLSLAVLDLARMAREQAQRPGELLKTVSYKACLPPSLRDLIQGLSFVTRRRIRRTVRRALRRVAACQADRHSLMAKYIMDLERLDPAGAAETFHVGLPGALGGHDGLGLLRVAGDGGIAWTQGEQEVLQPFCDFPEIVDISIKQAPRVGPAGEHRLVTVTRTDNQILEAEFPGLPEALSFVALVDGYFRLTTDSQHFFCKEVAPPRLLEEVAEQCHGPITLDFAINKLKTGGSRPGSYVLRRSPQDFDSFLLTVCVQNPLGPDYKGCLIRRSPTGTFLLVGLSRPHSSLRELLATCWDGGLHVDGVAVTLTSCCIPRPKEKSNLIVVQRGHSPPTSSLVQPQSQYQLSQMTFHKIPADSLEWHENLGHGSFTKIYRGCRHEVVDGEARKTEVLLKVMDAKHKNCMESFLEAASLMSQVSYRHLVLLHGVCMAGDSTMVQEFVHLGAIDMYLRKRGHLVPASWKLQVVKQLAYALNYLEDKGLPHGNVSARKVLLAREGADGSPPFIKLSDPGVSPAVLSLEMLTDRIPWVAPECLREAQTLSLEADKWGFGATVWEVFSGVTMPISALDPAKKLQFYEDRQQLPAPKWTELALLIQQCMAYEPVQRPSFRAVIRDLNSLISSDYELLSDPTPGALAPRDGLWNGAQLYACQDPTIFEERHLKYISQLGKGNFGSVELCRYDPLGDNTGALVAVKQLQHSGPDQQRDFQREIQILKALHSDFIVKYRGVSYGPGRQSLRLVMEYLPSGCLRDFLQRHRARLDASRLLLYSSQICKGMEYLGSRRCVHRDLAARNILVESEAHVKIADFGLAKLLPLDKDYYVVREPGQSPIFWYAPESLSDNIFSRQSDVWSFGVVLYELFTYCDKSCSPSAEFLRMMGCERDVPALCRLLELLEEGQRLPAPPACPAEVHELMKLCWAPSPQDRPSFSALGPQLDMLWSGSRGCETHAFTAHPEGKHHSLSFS
UniProt P49841, sequence (P49841 whole entry, looked up): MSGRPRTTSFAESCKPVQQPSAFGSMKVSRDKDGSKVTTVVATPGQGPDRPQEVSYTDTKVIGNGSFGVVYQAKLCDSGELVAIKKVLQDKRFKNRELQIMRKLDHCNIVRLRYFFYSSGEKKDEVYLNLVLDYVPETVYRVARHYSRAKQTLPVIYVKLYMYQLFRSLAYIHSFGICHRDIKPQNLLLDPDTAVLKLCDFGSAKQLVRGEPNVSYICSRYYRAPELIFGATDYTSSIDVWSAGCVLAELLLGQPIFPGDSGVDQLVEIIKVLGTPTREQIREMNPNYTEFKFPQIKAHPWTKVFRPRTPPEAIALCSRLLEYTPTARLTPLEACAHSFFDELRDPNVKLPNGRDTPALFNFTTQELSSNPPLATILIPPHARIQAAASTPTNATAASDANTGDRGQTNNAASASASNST
UniProt Q9Y4H2, sequence (Q9Y4H2 whole entry, looked up): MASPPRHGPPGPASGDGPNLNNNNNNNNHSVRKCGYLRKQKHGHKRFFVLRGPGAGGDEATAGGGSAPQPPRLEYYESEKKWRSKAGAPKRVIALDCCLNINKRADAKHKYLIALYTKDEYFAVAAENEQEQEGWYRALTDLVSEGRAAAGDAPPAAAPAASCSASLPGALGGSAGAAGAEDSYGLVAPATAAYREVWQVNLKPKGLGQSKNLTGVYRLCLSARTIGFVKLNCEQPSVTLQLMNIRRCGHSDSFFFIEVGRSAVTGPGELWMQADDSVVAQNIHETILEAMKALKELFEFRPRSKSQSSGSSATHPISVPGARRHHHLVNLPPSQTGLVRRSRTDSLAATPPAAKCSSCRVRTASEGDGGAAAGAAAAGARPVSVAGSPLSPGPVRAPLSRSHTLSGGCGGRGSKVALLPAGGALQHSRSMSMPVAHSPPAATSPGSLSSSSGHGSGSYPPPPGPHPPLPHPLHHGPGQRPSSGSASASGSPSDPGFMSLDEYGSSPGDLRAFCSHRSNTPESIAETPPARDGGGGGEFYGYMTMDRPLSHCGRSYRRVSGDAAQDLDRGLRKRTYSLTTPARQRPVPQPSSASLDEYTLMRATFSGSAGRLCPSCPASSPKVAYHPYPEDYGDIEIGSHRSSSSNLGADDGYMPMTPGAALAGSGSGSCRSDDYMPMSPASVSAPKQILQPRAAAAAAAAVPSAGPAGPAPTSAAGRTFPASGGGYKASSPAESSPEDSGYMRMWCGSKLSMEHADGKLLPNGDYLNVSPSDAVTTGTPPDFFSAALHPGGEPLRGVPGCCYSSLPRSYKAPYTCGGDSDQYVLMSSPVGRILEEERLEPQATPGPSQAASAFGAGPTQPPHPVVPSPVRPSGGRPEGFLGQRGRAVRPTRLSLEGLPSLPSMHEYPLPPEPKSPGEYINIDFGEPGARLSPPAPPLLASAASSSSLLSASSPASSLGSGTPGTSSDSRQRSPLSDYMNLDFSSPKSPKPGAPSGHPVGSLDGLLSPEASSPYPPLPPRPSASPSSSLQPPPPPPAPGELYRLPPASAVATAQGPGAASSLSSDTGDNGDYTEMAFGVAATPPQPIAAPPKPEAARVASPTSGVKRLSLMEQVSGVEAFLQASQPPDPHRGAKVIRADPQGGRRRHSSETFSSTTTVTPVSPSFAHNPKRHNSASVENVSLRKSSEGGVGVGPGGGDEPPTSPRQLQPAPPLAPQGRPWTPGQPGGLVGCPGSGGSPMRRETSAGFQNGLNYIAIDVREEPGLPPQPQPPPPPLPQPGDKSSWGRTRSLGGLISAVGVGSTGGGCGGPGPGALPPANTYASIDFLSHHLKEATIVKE
UniProt Q9Y287, sequence (Q9Y287 whole entry, looked up): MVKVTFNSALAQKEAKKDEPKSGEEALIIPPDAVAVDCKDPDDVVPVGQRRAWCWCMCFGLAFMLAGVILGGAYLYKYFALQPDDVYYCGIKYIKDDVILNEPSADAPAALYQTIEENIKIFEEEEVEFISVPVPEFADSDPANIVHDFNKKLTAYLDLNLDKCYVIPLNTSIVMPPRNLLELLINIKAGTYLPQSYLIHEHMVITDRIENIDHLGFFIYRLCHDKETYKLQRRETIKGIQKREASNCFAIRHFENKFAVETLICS
UniProt Q9NSC5, sequence (Q9NSC5 whole entry, looked up): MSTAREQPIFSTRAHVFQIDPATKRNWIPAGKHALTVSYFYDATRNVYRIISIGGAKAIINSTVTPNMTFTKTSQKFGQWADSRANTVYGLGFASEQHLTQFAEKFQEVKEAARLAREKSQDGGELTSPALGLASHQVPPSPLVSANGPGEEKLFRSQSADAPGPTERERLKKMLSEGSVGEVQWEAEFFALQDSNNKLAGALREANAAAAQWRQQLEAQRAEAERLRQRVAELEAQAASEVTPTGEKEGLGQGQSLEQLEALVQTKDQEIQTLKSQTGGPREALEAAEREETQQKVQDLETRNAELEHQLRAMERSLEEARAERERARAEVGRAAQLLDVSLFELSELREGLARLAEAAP
UniProt Q9UKP3, sequence (Q9UKP3 whole entry, looked up): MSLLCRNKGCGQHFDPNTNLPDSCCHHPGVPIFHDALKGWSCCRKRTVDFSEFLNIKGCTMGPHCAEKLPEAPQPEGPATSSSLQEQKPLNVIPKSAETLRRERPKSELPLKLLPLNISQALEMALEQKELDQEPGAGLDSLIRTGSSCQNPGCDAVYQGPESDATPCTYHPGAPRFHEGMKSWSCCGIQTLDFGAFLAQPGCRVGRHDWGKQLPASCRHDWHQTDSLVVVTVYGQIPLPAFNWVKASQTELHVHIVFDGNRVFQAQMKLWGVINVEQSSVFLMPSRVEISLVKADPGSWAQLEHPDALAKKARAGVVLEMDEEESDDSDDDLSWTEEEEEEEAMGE

| Target | log2 fold change [1] | log2 fold change [2] | log2 fold change [3] | log2 fold change [4] | log2 fold change [5] | log2 fold change [6] | log2 fold change [7] | log2 fold change [8] | log2 fold change [9] | log2 fold change [10] | log2 fold change [11] | log2 fold change [12] | log2 fold change [13] | log2 fold change [14] | log2 fold change [15] |
| --- | --- | --- | --- | --- | --- | --- | --- | --- | --- | --- | --- | --- | --- | --- | --- |
| GPA33 (UniProt Q99795) | -0.085 | -0.093 | -0.077 | -0.023 | -0.09 | 0.022 | -0.045 | 0.047 | 0.041 | 0.14 | 0.051 | 0.017 | – | – | – |
| ITGB1BP2 (UniProt Q9UKP3) | – | – | -0.104 | – | 0.249 | – | – | – | 0.053 | – | – | 0.107 | – | – | – |
| HNRNPD (UniProt D6RF44) | -0.03 | 0.11 | – | 0.103 | – | 0.12 | – | – | – | – | – | – | -0.061 | -0.353 | -0.04 |
| JAK3 (UniProt P52333) | – | – | – | – | – | – | -0.056 | – | -0.319 | – | – | – | 0.131 | 0.008 | -0.002 |
| HNRNPM (UniProt M0QZM1) | – | – | -0.022 | – | -0.163 | – | – | – | 0.125 | – | – | 0 | 0 | -0.012 | 0.038 |
| HNRNPM (UniProt M0R019) | – | – | – | – | – | – | – | – | -0.198 | – | – | – | – | – | – |
| GSK3B isoform 2 (UniProt P49841) | -0.06 | 0.576 | -0.023 | 0.64 (active) | -0.028 | 0.003 | 0.061 | -0.039 | 0.02 | 0.253 | 0.421 | 0.05 | -0.084 | 0 | 0.657 |
| HECW2 (UniProt Q9P2P5) | -0.147 | 0.021 | -0.031 | -0.092 | -0.103 | -0.041 | – | 0.126 | -0.018 | -0.058 | 0.011 | -0.09 | -0.513 (active) | -0.035 | -0.004 |
| H3-3A (UniProt P84243) | – | – | – | – | – | – | 0 | -0.093 | 0.021 | -0.077 | 0 | -0.035 | 0.014 | 0.032 | 0.026 |
| IRS2 (UniProt Q9Y4H2) | -0.05 | -0.044 | -0.018 | -0.071 | -0.074 | -0.071 | 0.062 | 0.112 | – | -0.034 | -0.065 | – | -0.15 | 0.142 | 0.14 |
| GTPBP6 (UniProt O43824) | – | – | -0.025 | – | 0.136 | – | – | – | 0.069 | – | – | 0.255 | – | – | – |
| ITM2B (UniProt Q9Y287) | 0.012 | -0.028 | 0.023 | -0.002 | -0.031 | -0.012 | – | -0.024 | -0.101 | 0.141 | 0.013 | – | 0.015 | 0.018 | 0.004 |
| HOMER3 (UniProt Q9NSC5) | – | – | – | – | – | – | -0.023 | – | – | – | – | – | -0.147 | 0.019 | -0.022 |
| HMGN5 (UniProt Q5JSK9) | -0.074 | 0.062 | – | -0.036 | – | 0.076 | -0.035 | – | – | – | – | -0.187 | – | – | – |
| IPP (UniProt Q9Y573) | – | – | -0.244 | – | 0.03 | – | -0.097 | 0.093 | 0.04 | -0.633 (active) | 0.205 | 0.074 | – | – | – |
